The values below come from PubChem BioAssay.

Assay [1] in a line: Wnt pathway potentiators raising nuclear beta-catenin – imaging, WNT3A-conditioned medium, mouse C2C12, NPC library, primary screen (AID 1117326; in the data active = nuclear beta-catenin stimulation mostly above about 4.2%, no sharp cut-off; inactive = mostly below about 10%). The following applies: stronger effect = higher value.
The nature of assay [2]: stimulators of insulin release from INS-1E, primary screen, cell-based, 5 mM glucose, NPC library (AID 1117329;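 active = compound raises insulin release from rat beta cells at 5 mM glucose, no numeric limit stated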). Particulars: rat INS-1E insulin secretion, at 10 µM, stronger effect = higher value.
Assay [3] is described as follows: growth inhibition of GSK3B-pretreated HCT116 cells – cell-based, CellTiter-Glo, 0.2 to 20 µM (AID 1117336;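 active = compounds lowering colon cancer cell viability after pretreatment blocking the GSK3B kinase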). The following applies: HCT116 viability after GSK3B inhibitor, at 20 µM, stronger effect = higher value.
The nature of assay [4]: inhibition of endothelial tube formation, primary screen, imaging, VEGF stimulated, CD31 staining, tube area, NPC library (AID 1117340). Particulars: VEGF-stimulated ADSC/ECFC co-culture, at 10 µM, stronger effect = higher value.
Assay [5] in a line: GLP1 release stimulators, primary, NCI-H716, NPC library (AID 1117341;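 active = compound raises GLP1 secretion from the human gut endocrine cells, with no numeric limit stated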). The following applies: NCI-H716 cells, at 10 µM, stronger effect = higher value.
A short description of assay [6]: HCT116 colon cancer cell growth inhibition, primary screen, CellTiter-Glo luminescence, NPC library (AID 1117342;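 active = compounds that lower survival of HCT116 colon cancer cells in the luminescence readout, no numeric limit stated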). The following applies: at 20 µM (top of the series).
Assay [7] can be described thus: reduced SW480 viability measured with CellTiter-Glo, NPC library, primary (AID 1117343;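 active = compounds that lower viability of the colon cancer cells in the luminescence readout, with no numeric limit stated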). Particulars: CellTiter-Glo luminescence; at 20 µM (top of the series).
Assay [8] can be described thus: NPC library primary testing for decreased DLD-1 cell viability via CellTiter-Glo (AID 1117346;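 active = compounds that lower survival of DLD-1 colon cancer cells in the luminescence readout, no cutoff given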). The following applies: DLD-1 viability, CellTiter-Glo luminescence; at 20 µM (top of the series).
Assay [9] can be described thus: EMT-state selective cytotoxicity in co-culture – imaging, PC-3E GFP, TEM4-18 mCherry, primary screen (AID 1345086;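 active = compounds killing one labelled cell type while sparing the other, by normalised counts and ratio limits, not self-fluorescent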;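 as to all read-outs here: cells exposed to compound for 72 h before imaging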;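 as to red/green cell ratio (normalised): normalised mesenchymal count divided by normalised epithelial count so high means epithelial killing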). The following applies: PC-3E GFP / TEM4-18 mCherry co-culture, imaging cell counts, at 1 µM; for red/green cell ratio (normalised): actives lie on both sides.
Assay [10] can be described thus: viability loss with induced miR-34 in A549 – imaging, A549 dox-inducible miR-34, nuclei and caspase counts, primary screen (AID 1347080;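 active = compounds whose cell count with miR-34 switched on is under 0.7 times the count with it off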). Particulars: A549 miR-34 inducible, Hoechst nuclei count, 48 h.
For assay [11], the target named is NAD(+) hydrolase SARM1 (Homo sapiens) (UniProt Q6SZW1). The assay is described as follows: blocking NAD cleavage by SARM1 SAM-TIR – cell lysate, NAD-Glo luminescence (AID 1508614;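 active = compound whose remaining NAD level is above about 45 nM, limit read from the data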;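 also: higher remaining NAD means stronger inhibition of SARM1 NADase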). The following applies: SAM-TIR HEK293T lysate NADase, at 1 µM, stronger effect = higher value.
Assay [12] in a line: galactose survival enhancers in mitochondrial complex I cybrids – cell-based, galactose medium, ATP luminescence, primary screen (AID 1645843;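 active = z-score of at least 1.8 in each of two replicates, scored against plate mean and spread of sample wells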;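 also: positive z means more ATP and so rescue of galactose-driven cybrid death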). Particulars: complex I mutant cybrid cells, 72 h, stronger effect = higher value.
Assay [13] in a line: P. berghei load reduction in hepatocytes – cell-based, HepG2, luciferase luminescence, HepG2 viability, primary screen (AID 624349; in the data active = parasite load remaining mostly below about 12%, no sharp cut-off; inactive = mostly above about 10%;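 also: 100% = mean of DMSO negative control wells on the same plate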). Particulars: P. berghei liver stage in HepG2, luciferase luminescence, concentration not given here; parasite load remaining: stronger effect = lower value; viability: measured here: HepG2 viability without parasites.
A short description of assay [14]: MELAS cybrid and Rieske KO viability enhancers – cell-based, MELAS cybrids, Rieske KO mouse fibroblasts, CellTiter-Glo, primary screen (AID 1508586;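 active = mean z-score across replicates of 1.96 or higher in either the MELAS or the Rieske mutant cell line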;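 also: z relative to plate mean and SD of compound and empty wells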). Particulars: low glucose.
Assay [15] is described as follows: yeast 75Q aggregation reduction – 75Q-TubU reporter (AID 1593). The following applies: Yeast 75Q polyglutamine aggregation reporter.
Assay [16] in a line: blockers of cytochrome c efflux from mitochondria – biochemical, purified mitochondria (AID 1603).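 Also: mouse liver mitochondria challenged with calcium chloride; signal normalized to the plate average as 100%.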 Particulars: stronger effect = lower value.
Assay [17] is described as follows: polyglutamine aggregate formation blockers (AID 1604). Particulars: polyglutamine-induced protein aggregation inhibition assay; stronger effect = higher value; tested at 2.5 µM.
Assay [18] concerns Aerobactin synthetase IucA (Klebsiella pneumoniae hvKP1). The assay is described as follows: IucA enzyme inhibition, primary screen, biochemical, Spectrum library (AID 1346200; call rule not given here;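 also: 100% = wells without compound and 0% = wells lacking enzyme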). Particulars: malachite green pyrophosphate, A620, at 8 µM, stronger effect = lower value.
Assay [19] has as its target Mitogen-activated protein kinase 7 (Homo sapiens) (UniProt Q13164). In words: Gal4-ERK5 driven luciferase induction – cell-based, HTS, primary screen (AID 1508626;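 active = luciferase signal above three times the same-plate solvent-only control wells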;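 also: luciferase driven by Gal4-ERK5 fusion binding five Gal4 sites before minimal TATA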). The following applies: HeLa Gal4-ERK5 transactivation, 18 h, at 5 µM, stronger effect = higher value.
Where [20] appears, read: measured here: epithelial PC-3E GFP cell survival.
[21] abbreviates: measured here: mesenchymal TEM4-18 mCherry cell survival.
Where [22] appears, read: measured here: relative caspase fold change +Dox/-Dox.
Where [23] appears, read: measured here: total cells with miR-34 induction, stronger effect = lower value.
Setting [24] is: measured here: total cells without miR-34 induction.

The structures appear in SMILES notation. “And” between values parts separate entries of the source, which are not always exact repeats. Identical values can stand only once. The source made the active and inactive calls.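 The calls were made as follows, unless noted: active = compound that reduces growth-factor-driven endothelial tube area in a mixed cell culture, no cutoff stated; inactive = the rest.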

Sequence of NAD(+) hydrolase SARM1 (Homo sapiens) (Q6SZW1 whole entry, looked up): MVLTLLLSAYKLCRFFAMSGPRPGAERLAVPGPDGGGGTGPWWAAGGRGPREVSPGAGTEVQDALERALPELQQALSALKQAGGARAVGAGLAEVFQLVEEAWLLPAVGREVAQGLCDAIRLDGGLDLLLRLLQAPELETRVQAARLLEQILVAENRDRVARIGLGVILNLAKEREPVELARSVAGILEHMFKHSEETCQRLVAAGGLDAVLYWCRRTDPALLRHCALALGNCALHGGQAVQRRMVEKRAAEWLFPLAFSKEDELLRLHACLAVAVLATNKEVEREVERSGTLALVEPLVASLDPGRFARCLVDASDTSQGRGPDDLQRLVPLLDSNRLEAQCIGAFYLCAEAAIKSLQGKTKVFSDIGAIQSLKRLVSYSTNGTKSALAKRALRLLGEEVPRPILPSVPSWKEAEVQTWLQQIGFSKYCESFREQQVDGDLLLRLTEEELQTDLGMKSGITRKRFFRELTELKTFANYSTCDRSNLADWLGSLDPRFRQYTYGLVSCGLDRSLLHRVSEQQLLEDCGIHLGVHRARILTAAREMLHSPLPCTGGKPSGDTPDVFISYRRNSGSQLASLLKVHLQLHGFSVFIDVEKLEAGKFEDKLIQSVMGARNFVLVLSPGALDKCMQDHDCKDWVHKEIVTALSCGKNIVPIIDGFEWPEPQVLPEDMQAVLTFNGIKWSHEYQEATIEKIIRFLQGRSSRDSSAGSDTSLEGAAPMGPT
Sequence of Mitogen-activated protein kinase 7 (Homo sapiens) (Q13164 whole entry, looked up, the tested form may be a part): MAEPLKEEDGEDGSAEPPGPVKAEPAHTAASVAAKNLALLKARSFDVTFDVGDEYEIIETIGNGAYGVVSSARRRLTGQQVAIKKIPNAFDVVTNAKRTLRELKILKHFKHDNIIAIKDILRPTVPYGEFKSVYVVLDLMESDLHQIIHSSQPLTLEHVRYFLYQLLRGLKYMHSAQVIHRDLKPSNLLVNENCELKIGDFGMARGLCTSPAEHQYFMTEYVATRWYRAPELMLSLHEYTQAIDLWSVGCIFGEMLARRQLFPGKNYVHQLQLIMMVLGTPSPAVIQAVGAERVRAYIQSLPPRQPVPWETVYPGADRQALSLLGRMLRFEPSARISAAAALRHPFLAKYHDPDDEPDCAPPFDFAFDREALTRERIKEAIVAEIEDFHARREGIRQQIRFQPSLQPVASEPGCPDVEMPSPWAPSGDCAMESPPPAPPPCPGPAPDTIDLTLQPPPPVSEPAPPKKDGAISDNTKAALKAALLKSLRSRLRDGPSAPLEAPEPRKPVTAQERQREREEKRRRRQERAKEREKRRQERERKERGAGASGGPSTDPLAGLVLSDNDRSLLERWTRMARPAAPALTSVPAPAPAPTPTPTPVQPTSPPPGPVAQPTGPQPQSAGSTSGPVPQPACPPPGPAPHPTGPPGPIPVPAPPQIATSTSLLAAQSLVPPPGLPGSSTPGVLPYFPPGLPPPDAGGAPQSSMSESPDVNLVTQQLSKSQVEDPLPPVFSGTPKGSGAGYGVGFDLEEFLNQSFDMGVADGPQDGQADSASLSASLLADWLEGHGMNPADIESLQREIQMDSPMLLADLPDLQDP

As for `NP(N)(=O)NC(=O)c1ccc(F)cc1`, the nuclear beta-catenin stimulation in assay [1] (at 10 µM) is 0.1% (inactive); in [1] (stimulation, at 2 µM), 0.9%. Moreover, the insulin secretion stimulation in assay [2] is -0.7% (inactive). Also, in assay [3], the viability decrease was -1.25% (inactive). Also, in [4], the tube area decrease is -20.9% (inactive). Besides, the GLP1 secretion stimulation in assay [5] is 1.1% (inactive). In addition, the inhibition of viability in assay [6] was -0.3% (inactive). For the same compound, the viability decrease (inhibition) in [7] was 31.5% (inactive); in assay [8], 6.6% (inactive). In addition, the red/green cell ratio (normalised) in [9] is 0.99 (inactive). Also, the normalised cell number in [9] (setting [20]) came out at 0.92; in assay [9] (setting [21]), 0.91. The fold change in [10] (stronger effect = lower value) is 0.935 (inactive) and 0.913 (inactive); in [10] (setting [22]), 0.958 and 0.851. For the same compound, the cell count is 8980 and 8200 in [10] (setting [23]); 9600 and 8990 in assay [10] (setting [24]). For the same compound, the remaining NAD in assay [11] was 10 nM (inactive). Also, the z-score in assay [12] is -0.31 (inactive).

For the compound `NC(=O)OCCCc1ccccc1`, the parasite load remaining in assay [13] was 136% (inactive). Further, the viability in assay [13] is 89.7%. In addition, the nuclear beta-catenin stimulation is 0.8% (inactive) in assay [1] (at 10 µM) and 0.3% in assay [1] (stimulation, at 2 µM). Further, the insulin secretion stimulation in assay [2] is -2.9% (inactive). For the same compound, the viability decrease in [3] was -9.45% (inactive). Moreover, in assay [4], the tube area decrease was 18% (inactive). Moreover, the GLP1 secretion stimulation in assay [5] was 0.9% (inactive). In [6], the inhibition of viability was 4.5% (inactive). Besides, the values for the viability decrease (inhibition) in assay [7] and in [8] were -4.9% (inactive) and -16.8% (inactive), respectively. The fold change in [10] (stronger effect = lower value) was 0.887 (inactive); in assay [10] (setting [22]), 1.34. The cell count turned out to be 9650 in assay [10] (setting [23]) and 10900 in assay [10] (setting [24]). The z-score in assay [14] (MELAS cybrid survival, CellTiter-Glo 48 h, stronger effect = higher value) was -0.606 (inactive); in assay [14] (Rieske KO mouse fibroblast survival, CellTiter-Glo 72 h) it was -0.33; in assay [12], 0.64 (inactive).

`Nc1ccncc1` displayed a score in [15] of 1.34. Moreover, in assay [16], the cytochrome c release ratio is 0.88. Besides, in [17], the inhibition of aggregation is -27.8%. Besides, the parasite load remaining in assay [13] is 151% (inactive) and 61% (inactive). The viability in assay [13] is 71.5% and 95.5%. In addition, the nuclear beta-catenin stimulation was -0.9% (inactive) in assay [1] (at 10 µM) and 0.7% in assay [1] (stimulation, at 2 µM). Also, in [2], the insulin secretion stimulation is 0% (inactive). For the same compound, in [3], the viability decrease was -0.55% (inactive). For the same compound, in assay [4], the tube area decrease was -8.7% (inactive). Besides, the GLP1 secretion stimulation in assay [5] was 2.4% (inactive). Also, the inhibition of viability in assay [6] is 1.7% (inactive). In addition, the viability decrease (inhibition) was 11.9% (active) in [7] and -6.35% (inactive) in [8]. Moreover, the red/green cell ratio (normalised) in [9] is 0.8 (inactive). In addition, the normalised cell number is 1.23 in assay [9] (setting [20]) and 0.99 in assay [9] (setting [21]). Further, the activity remaining in assay [18] is 105% (inactive). Moreover, the remaining NAD in assay [11] was 10 nM (inactive). Further, the luciferase signal in assay [19] was 32 AU (inactive). Besides, the z-score in assay [12] is 0.855 (inactive) and 0.215 (inactive).

Regarding `Nc1ccc([As](=O)(O)O)cc1`, in [13], the parasite load remaining is 57.3% (inactive). Also, in assay [13], the viability is 124%. The nuclear beta-catenin stimulation in assay [1] (at 10 µM) was 1.1% (inactive); in assay [1] (stimulation, at 2 µM), 0.8%. In assay [2], the insulin secretion stimulation is -1.7% (inactive). Also, the viability decrease in assay [3] was -4.2% (inactive). The tube area decrease in assay [4] was -12.5% (inactive). The GLP1 secretion stimulation in assay [5] is 0.9% (inactive). In addition, in [6], the inhibition of viability was 26% (inactive). In addition, the results for the viability decrease (inhibition) in assay [7] and in [8] were 2.1% (inactive) and -7.6% (inactive), respectively. Also, in [9], the red/green cell ratio (normalised) was 0.96 (inactive). For the same compound, the normalised cell number is 1.12 in assay [9] (setting [20]) and 1.07 in assay [9] (setting [21]). In addition, in assay [18], the activity remaining was 117% (inactive). The fold change in assay [10] (stronger effect = lower value) is 0.904 (inactive); in assay [10] (setting [22]), 4.85. Moreover, the cell count in assay [10] (setting [23]) came to 12200; in assay [10] (setting [24]), 13500. Moreover, the remaining NAD in [11] was 10 nM (inactive). For the same compound, the luciferase signal in [19] was 48 AU (inactive).
